Assay results as given in ChEMBL document CHEMBL4888484, “Replenishing the malaria drug discovery pipeline: Screening and hit evaluation of the MMV Hit Generation Library 1 (HGL1) against asexual blood stage Plasmodium falciparum ,using a nano luciferase reporter read-out” (2022).
The campaign covered roughly 150,000 compounds. About 540 (0.36%) showed an effect of 50% or more. The sample holds strong results, similar compounds and a random draw of the others, so the mix is not that of the screen.

tested on: Plasmodium falciparum; test: Primary screen in NF54 nanoGlo assay, in single point, at 2uM, 72h; a lower Z score goes with more inhibition; type: functional, Erythrocyte; conditions: timepoint 72 hour

Row | SMILES | % Inhibition [%] | Z score
1 | COc1ccc(CN2CCc3cc(OC)c(OC)cc3[C@@H]2CNC(=O)Cc2ccccc2)cc1 | -3 | 0.38
2 | NC(=O)c1ccc(C(=O)OC2CCCCCC2)cn1 | 3 | -0.42
3 | CC(CN1CCC(N2CCOCC2)C1)c1cccc(Cl)c1 (configuration not stated) | 5 | -0.64
4 | Cn1c(-c2ccc(Br)cc2)cn2cc(-c3ccc(Cl)cc3)nc12 | 44 | 0.7
5 | CC1CN(C(=O)CN(C)c2cnccn2)CC(C)O1 (configuration not stated) | -5 | 0.83
6 | COc1ccc(S(=O)(=O)N2CCOC[C@H](Oc3ccccc3)C2)cc1 | 31 | -3.47
7 | Cc1ccc(N2CCOCC2)c(NC(=O)C2CCCCC2)c1 | -1 | 0.12
8 | CCOC1CC(NC2CC(c3ccc(F)cc3)C2)C12CCC2 (configuration not stated) | 85 | -15.92
9 | Cc1nnc(CN(C)Cc2c[nH]cn2)s1 | 4 | -0.58
10 | Cc1ncsc1CN(C)[C@@H](C(=O)O)c1ccsc1 | 3 | -0.57
11 | CCCCN(C(=O)Nc1nc2ccccc2s1)C1CC1 | -5 | 0.64
12 | O=C(Cn1nnc2ccccc21)N(Cc1nc(-c2ccccc2)cs1)C1(C(=O)Nc2ccc3c(c2)OCO3)CCCC1 | -7 | 0.77
13 | CC(C)(C)OC(=O)NC1CCCC1Nc1cnn(-c2ccccn2)c1 (configuration not stated) | -13 | 1.28
14 | O=C(CCc1conc1-c1cccc(F)c1)NC1CC1 | -8 | 1.59
15 | Cc1c(F)cccc1C(=O)N(C)Cc1cc(C2CC2)on1 | 1 | -0.14
16 | C=C1C(C)(C)[C@@H]2CC[C@@]1(C(=O)N1CCn3c(C(N)=O)cnc3C1)C2 | -14 | 2.1
17 | COCCc1nc(C)c([C@H](C)Nc2ccc3c(c2)CCC(=O)N3)s1 | -15 | 1.74
18 | COc1ccc(CCNC(=O)c2cnn3c4c(cnc23)C[C@@H](C)CC4)cc1OC | 61 | -4.54
19 | Cc1ccc2[nH]c3c(c2c1)C[C@@H](N1C(=O)CN(CC(C)C)C1=O)CC3 | -3 | 0.39

Row | SMILES | % Inhibition [%] | Z score
20 | CC(=O)c1cccc(NC(=O)N2CCCCCCC2)c1 | 2 | -0.33
21 | N#Cc1c(NC(=O)Nc2cn3ccccc3c2C#N)cn2ccccc12 | 65 | 1.13
22 | Cc1cc(C)cc(OC[C@@H](O)CNC(C)(C)CC(C)(C)C)c1 | -3 | 0.43
23 | COc1ccc([C@@H]2C=C(c3ccc(Cl)cc3)N=C3NC(NC(=O)c4ccccc4OC)=NN32)cc1 | 96 | -8.52
24 | Cc1cc(C(=O)N2CCc3cc4ccc3[C@@H]2c2cccc(c2)OCCCNC(=O)c2cc(ccc2O)O4)n(C)n1 | -11 | 1.41
25 | C[C@@H](CN1CCOCC1)NC(=O)c1cccc2c1C(=O)OC2(C)C | 2 | -0.36
26 | CC(C)CC[C@@H](CCNCCN(C)C)c1ccc(Cl)cc1 | 90 | -10.16
27 | CC(C)c1nc(C(=O)Nc2[nH]c(=O)ncc2F)cs1 | 88 | -15.46
28 | Cc1sc2nc(-c3ccccn3)nc(NCC(=O)N3CCC(O)CC3)c2c1-c1ccccc1 | 25 | -2.12
29 | Cc1cc(C)n2c(C(=O)NCCNS(=O)(=O)c3ccc(Cl)cc3)nnc2n1 | -9 | 1.16
30 | CCCN(CCc1cccs1)C(=O)CCc1cscn1 | -14 | 1.18
31 | COc1nc(NC2CCS(=O)(=O)CC2)ncc1F | 65 | -7.11
32 | Cc1cccc([C@@H](NC(=O)Nc2ncco2)C(F)(F)F)c1 | 54 | 1.59
33 | CN(CCCn1ccnc1)C(=O)c1ccnc(N(C)C)c1 | -12 | 1.13
34 | C[C@H](O)CN1CCN(Cc2cn3ccccc3c2C#N)CC1 | -13 | 2.38
35 | O=C(NC1CCc2[nH]cnc2C1)N[C@@H]1CCCc2ccccc21 (some centres not stated) | 4 | -0.51
36 | COc1ccc(-c2cc3n(n2)CCC(=O)N3Cc2ccc(C(=O)NCCN3CCCCC3)cc2)cc1 | 10 | -1.2
37 | O=C(Cc1ccc(N(Cc2cccc(F)c2)C(=O)c2cccc(F)c2)cc1)NCCN1CCCC1 | 3 | -0.41
38 | OCCn1nc(Cc2cccs2)nc1CCN1CCCCCCC1 | -16 | 2.13

Row | SMILES | % Inhibition [%] | Z score
39 | Nc1c2c(nc3c1cnn3-c1cc(F)cc(F)c1)CCCC2=O | -9 | 1.23
40 | CC(C)Oc1ccc(-c2cc(C(F)(F)F)n3nc(-c4ccccc4)c(-c4ccccc4)c3n2)cc1 | -15 | 1.87
41 | COc1ccc(C)c2sc(N(CCCn3ccnc3)C(=O)Cc3ccc(F)cc3)nc12 | 78 | -7.85
42 | O=C1C2CCCCN2C(=O)N1CC(O)COc1ccc(F)cc1 (configuration not stated) | -5 | 0.77
43 | CC1(C)COc2ccc(C(=O)N3CC[C@H](O)C3(C)C)cc21 | 19 | -2.22
44 | CNC(=O)[C@@H]1C[C@H](Oc2ccccc2)CN1S(C)(=O)=O | -12 | 1.64
45 | O=C(NC[C@]12C[C@H]1COC21CCC1)c1ncoc1-c1ccon1 | 5 | -0.99
46 | CCN1CCN(c2cccc(NC(=O)c3cc(F)cc4c(=O)c5cc(F)ccc5[nH]c34)c2)CC1 | 95 | -17.54
47 | Cc1ccc(-c2c[n+](-c3ccc(OC(F)F)cc3)c3n2CCCCC3)cc1 | 66 | -12.11
48 | CCn1c(-c2cc(NC(=O)c3cc(C)cc(C)c3)[nH]n2)cc2ccc(OC)cc21 | 17 | -1.96
49 | Fc1ccc(N2CCN(c3nn4cnnc4c4ccccc34)CC2)cc1 | -10 | 1.31
50 | COCC(=O)Nc1cc(C)nn1-c1nc2c(c(=O)[nH]1)CCC2 | 1 | -0.17
51 | Cc1cc(NC(=O)c2ccc3ccccc3c2)n(-c2nc3c(c(=O)[nH]2)CCC3)n1 | 2 | -0.26
52 | O=C(O)[C@H]1CCN(C(=O)Cn2c(COc3ccccc3)nc3ccccc32)C1 | -10 | 0.93
53 | c1nc(NCCC2CCCCC2)c2cnoc2n1 | 7 | -0.88
54 | COc1cc2c(N3CCC([C@H](O)C(=O)NC4CC4)CC3)ccnc2cc1F | -6 | 0.61
55 | Cc1ccc(C)c(Cn2c(C(=O)Nc3ccccc3)cc3cc(NC(=O)c4ccco4)ccc32)c1 | 2 | -0.19
56 | CC(C)[C@H]1CN(C)CCN1Cc1ccc2cc(O)ccc2c1 | -17 | 2.23
